Assay [1] can be described thus: anti-His antibody binders, primary screen, artefact control for SMM control protein annotation, biochemical, small-molecule microarray, 635 nm fluorescence (AID 1128).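 Also: score merges feature fluorescence with signal-to-noise for each printed compound spot.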 Conditions: anti-His Alexa647 antibody binding, higher = more signal.
For assay [2], the system named is Human papillomavirus type 1a E7 protein (residues 1-88). The assay is described as follows: HPV1a E7 small-molecule binders, primary screen, biochemical, small-molecule microarray, residues 1-88, 635 nm (AID 1129). Conditions: small-molecule microarray binding, fluorescence 635 nm; higher = more signal.
Assay [3] concerns the target Focal adhesion kinase 1 (Homo sapiens) (UniProt Q05397). In words: small-molecule microarray binders of FAK, primary screen, biochemical, 635/667 nm fluorescence, BSA, DTT (AID 1130).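 Also: composite of spot emission at 667 nm and signal to noise over triplicate slides.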 Conditions: PTK2 binding, 635 nm fluorescence, higher = more signal.
The subject of assay [4] is Fibrinogen (Alexa647-labelled). The assay is described as follows: fibrinogen binders on compound microarrays, profiling panel, artefact control for SMM control-protein annotation, biochemical, small-molecule microarray, 635/667 nm fluorescence (AID 1131).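 Also: z-score merges 667 nm fluorescence with per-spot signal-to-noise over triplicate slides.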 Conditions: fibrinogen-A647 binding fluorescence, higher = more signal.
Assay [5] concerns the target Follistatin (Homo sapiens) (UniProt P19883). In words: follistatin binders on small-molecule microarrays, primary screen, biochemical, small-molecule microarray, 635/667 nm fluorescence (AID 1132). As to conditions: FST binding, 635 nm fluorescence, higher = more signal.
Assay [6] addresses Fibroblast growth factor 2 (Homo sapiens) (UniProt P09038). In words: FGF2 binders on small-molecule microarrays, primary screen, biochemical, small-molecule microarray, 635/667 nm fluorescence (AID 1133). Conditions: small-molecule microarray binding, FGF2, fluorescence 635/667; higher = more signal.
Assay [7] is described as follows: mitochondrial membrane potential change in A549 cells, profiling panel, cell-based, JC-1 fluorescence, basal, 24 h, 100 nL (AID 1138).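 Also: A549 lung adenocarcinoma cells under basal conditions with no added stimulus; test concentration not given here.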 As to conditions: higher = more signal.
Assay [8] deals with Lefty1. The assay is described as follows: Lefty1 binders on small-molecule microarrays, primary screen, biochemical, small-molecule microarray, 635/667 nm fluorescence (AID 1139). As to conditions: small-molecule microarray binding, fluorescence 635/667; higher = more signal.
The test system of assay [9] is wheat germ agglutinin (Triticum aestivum), Alexa647-labelled. In words: wheat germ agglutinin binders on compound microarrays, profiling panel, artefact control for SMM control-protein annotation, biochemical, small-molecule microarray, 635/667 nm fluorescence (AID 1140).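 Also: score merges 667 nm feature emission with signal to noise over triplicate slides.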 As to conditions: WGA-A647 binding, 635 nm fluorescence, higher = more signal.
Assay [10] has as its target Luciferin 4-monooxygenase (Photinus pyralis) (UniProt P08659). The assay is described as follows: firefly luciferase enzyme inhibitors, primary screen, biochemical, luminescence, purified enzyme, 2006 set (AID 1141).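 Also: cell-free assay with purified firefly luciferase at 100 ng per well in PBS; test concentration not given here.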 Conditions: SteadyGlo luminescence, 30 min, higher = more signal, called active from +8 up or from −8 down.

This passage reports composite z-score and z-score results from PubChem BioAssay.

Calls of active or inactive are those of the source.

Fibroblast growth factor 2 (Homo sapiens), sequence (P09038 whole entry, looked up): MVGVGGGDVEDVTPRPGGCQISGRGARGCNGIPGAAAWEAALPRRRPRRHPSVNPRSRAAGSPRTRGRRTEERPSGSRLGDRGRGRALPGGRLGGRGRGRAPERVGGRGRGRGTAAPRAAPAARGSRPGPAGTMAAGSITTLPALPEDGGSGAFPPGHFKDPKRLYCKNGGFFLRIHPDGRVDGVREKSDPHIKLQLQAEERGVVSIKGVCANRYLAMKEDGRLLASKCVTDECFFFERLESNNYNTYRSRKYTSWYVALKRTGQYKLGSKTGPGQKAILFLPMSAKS
Follistatin (Homo sapiens), sequence (P19883 whole entry, looked up): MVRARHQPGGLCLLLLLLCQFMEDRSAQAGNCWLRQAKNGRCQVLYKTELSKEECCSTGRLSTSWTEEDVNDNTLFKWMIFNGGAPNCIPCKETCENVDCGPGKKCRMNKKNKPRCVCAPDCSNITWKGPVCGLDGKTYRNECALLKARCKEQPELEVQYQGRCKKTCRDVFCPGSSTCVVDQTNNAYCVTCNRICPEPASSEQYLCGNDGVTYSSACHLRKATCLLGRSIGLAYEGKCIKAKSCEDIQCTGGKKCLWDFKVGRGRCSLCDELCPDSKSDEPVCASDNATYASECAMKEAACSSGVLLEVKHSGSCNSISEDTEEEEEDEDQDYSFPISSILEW
Luciferin 4-monooxygenase (Photinus pyralis), sequence (P08659 whole entry, looked up): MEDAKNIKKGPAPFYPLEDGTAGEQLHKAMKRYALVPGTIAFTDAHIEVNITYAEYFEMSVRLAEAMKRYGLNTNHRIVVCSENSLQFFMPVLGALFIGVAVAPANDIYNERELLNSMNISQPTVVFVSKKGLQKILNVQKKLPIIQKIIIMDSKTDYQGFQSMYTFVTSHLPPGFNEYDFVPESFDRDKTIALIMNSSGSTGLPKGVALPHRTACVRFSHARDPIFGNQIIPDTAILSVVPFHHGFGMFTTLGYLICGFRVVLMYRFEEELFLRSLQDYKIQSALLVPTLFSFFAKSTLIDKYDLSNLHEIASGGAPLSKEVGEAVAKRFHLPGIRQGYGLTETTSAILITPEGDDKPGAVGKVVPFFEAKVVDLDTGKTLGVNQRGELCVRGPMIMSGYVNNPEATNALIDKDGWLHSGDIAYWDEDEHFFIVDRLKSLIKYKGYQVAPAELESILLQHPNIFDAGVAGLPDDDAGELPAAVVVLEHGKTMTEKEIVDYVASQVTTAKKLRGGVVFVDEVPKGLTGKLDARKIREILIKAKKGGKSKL
Focal adhesion kinase 1 (Homo sapiens), sequence (Q05397 whole entry, looked up): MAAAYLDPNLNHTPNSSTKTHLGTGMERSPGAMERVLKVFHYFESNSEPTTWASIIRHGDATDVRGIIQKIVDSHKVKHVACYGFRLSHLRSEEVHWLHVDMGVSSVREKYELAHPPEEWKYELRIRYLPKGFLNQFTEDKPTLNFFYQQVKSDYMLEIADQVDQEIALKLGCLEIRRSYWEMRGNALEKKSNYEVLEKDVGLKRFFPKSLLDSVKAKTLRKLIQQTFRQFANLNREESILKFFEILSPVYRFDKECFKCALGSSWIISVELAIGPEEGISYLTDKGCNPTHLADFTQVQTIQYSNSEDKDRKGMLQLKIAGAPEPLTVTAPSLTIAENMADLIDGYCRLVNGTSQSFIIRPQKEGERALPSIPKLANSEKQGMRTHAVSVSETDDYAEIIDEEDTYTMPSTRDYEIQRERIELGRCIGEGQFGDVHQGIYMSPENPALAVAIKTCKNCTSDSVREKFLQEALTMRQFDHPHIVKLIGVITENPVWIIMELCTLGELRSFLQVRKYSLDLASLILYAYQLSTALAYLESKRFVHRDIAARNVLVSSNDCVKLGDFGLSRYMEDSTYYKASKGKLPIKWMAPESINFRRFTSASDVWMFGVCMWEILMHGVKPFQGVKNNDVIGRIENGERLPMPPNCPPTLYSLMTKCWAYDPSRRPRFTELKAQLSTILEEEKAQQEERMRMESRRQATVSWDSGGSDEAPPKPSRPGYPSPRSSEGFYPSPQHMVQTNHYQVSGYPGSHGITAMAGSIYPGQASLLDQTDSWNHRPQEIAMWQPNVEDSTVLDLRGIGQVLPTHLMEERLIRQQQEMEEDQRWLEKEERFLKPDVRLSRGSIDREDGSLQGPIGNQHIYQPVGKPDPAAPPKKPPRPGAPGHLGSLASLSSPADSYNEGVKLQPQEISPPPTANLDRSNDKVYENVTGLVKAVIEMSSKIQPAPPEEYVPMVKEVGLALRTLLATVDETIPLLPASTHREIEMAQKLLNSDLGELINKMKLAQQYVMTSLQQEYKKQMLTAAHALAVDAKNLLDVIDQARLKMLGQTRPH

Take `CCN(CC)c1ccc(N2CC=CC34O[C@@H]5C=CCCOC(=O)C5[C@H]3C(=O)N(C(C)CO)[C@@H]4C2=O)cc1` (stereo not given in full): the composite z-score in assay [1] is 1.72; in assay [2] it was 0.649; in assay [3], 0.339; in assay [4], -0.943; in [5], 0.461; in assay [6], -0.199. Further, the composite z-score in assay [8] came out at 0.399; in assay [9] it was 0.329. For the same compound, the z-score is 0.337 in assay [7] and -0.421 (inactive) in assay [10].
Consider `CC(C)NC(=O)[C@@]1(C)c2ccccc2C(=O)N(Cc2ccccc2)[C@H]1c1ccc(CO)cc1`, for which the composite z-score is 2.31 in assay [1]; 0.244 in assay [2]; -0.226 in [3]; -0.722 in assay [4]; -0.4 in [5]; -0.719 in assay [6]. The composite z-score was -0.189 in assay [8] and 0.948 in assay [9]. In addition, the z-score was 0.648 in assay [7] and -1.09 (inactive) in assay [10].
As for `COC(=O)[C@@]1(Cc2ccc(OC)cc2)[C@H]2c3cc(C(=O)N4CCCC4)n(Cc4ccc(Cl)c(C(F)(F)F)c4)c3C[C@H]2CN1C(=O)c1ccccc1`, the composite z-score in assay [1] is 1.27; in assay [2], 1.19; in assay [3], 0.421; in assay [4] it was 0.972; in assay [5] it was 1.34; in [6] it was 0.433. Also, the composite z-score in assay [8] was 0.125; in [9] it was 1.07. The z-score is 1.38 in [7] and 0.166 (inactive) in [10].
With `CCOC(=O)C[C@H]1[C@H](OC(=O)c2ccccc2-c2ccccc2)[C@@H](NC(=O)C2CCCCC2)c2cc(OCCCO)ccc2N1C(=O)c1ccc2ccccc2n1`, the composite z-score in assay [1] was determined as 0.316; in assay [2], 0.667; in assay [3], 0.853; in [4], 0.593; in assay [5] it was 1.15; in [6], 0.889. The composite z-score in assay [8] came out at 1.09; in [9] it was 0.27. In addition, the figures for the z-score in [7] and in assay [10] were 0.309 and 0.595 (inactive), respectively.
Regarding `CC(C)[Si](C#CCCc1ccccc1)(O[C@H](c1ccccc1)c1cn(Cc2ccccc2)nn1)C(C)C`, the composite z-score in [1] turned out to be 0.269; in [2], 1.09; in assay [3], 0.104; in assay [4], 0.642; in assay [5] it was 0.709; in assay [6], 0.368. Further, the composite z-score was 0.919 in [8] and 0.782 in assay [9]. The z-score is 0.26 in assay [7] and 0.898 (inactive) in [10].
As to `Cc1ccc(C(C)CC(O)C2C=CC3C(=O)N(C)C(=O)C3N2Nc2ccccc2)o1` (stereo not given), the composite z-score stood at 0.298 in [1]; 1.22 in assay [2]; 0.0621 in [3]; 0.655 in assay [4]; 0.941 in [5]; 0.482 in assay [6]. The composite z-score is 0.497 in assay [8] and 1.15 in assay [9]. The z-score in [7] is 0.16; in assay [10], 0.226 (inactive).
In the case of `CC1CC/C=C\[C@H]2OC34C=CCN(Cn5nnc6ccccc65)C(=O)[C@H]3N(CCCCCCO)C(=O)[C@@H]4C2C(=O)O1` (stereo not given in full), the composite z-score in assay [1] is 0.965; in assay [2], -0.506; in [3] it was -0.121; in assay [4], -0.627; in assay [5], -1.45; in assay [6] it was -1.09. In addition, the composite z-score in assay [8] was -0.654; in assay [9], -0.435. For the same compound, the z-score is 0.966 in assay [7] and 0.152 (inactive) in assay [10].
For the compound `C=C(COC)C(=O)CC[C@@H](OC(C)=O)c1ccccc1OCCO`, the composite z-score in [1] is 0.456; in assay [2], 0.318; in [3], -0.517; in assay [4], -0.698; in [5], 1.15; in assay [6], 1.09. Also, the composite z-score was 0.791 in assay [8] and 0.523 in assay [9]. Moreover, the z-score in assay [7] is 0.356; in assay [10], -2.79 (inactive).
`CC(C)(C)N1CC=CC23O[C@@H]4C=CCOC(=O)[C@@H]4[C@H]2C(=O)N(CCO)[C@@H]3C1=O` (stereo not given in full): the composite z-score was 1.6 in assay [1]; -0.539 in assay [2]; -0.747 in assay [3]; -2.09 in assay [4]; -0.262 in assay [5]; -1.36 in [6]. Besides, the figures for the composite z-score in [8] and in assay [9] were -0.0106 and -0.155, respectively. Also, the results for the z-score in assay [7] and in [10] were 0.257 and -0.387 (inactive), respectively.
Regarding `Cc1ccccc1C(O)C1C=CC2C(=O)N(c3ccccc3)C(=O)C2N1Nc1ccccc1` (stereo not given), the composite z-score was found to be 1.53 in [1]; 1.25 in assay [2]; 0.969 in assay [3]; 1.03 in assay [4]; 1.3 in assay [5]; 0.0635 in assay [6]. The composite z-score in assay [8] came out at 0.55; in assay [9], 1.33. Further, the values for the z-score in [7] and in assay [10] were -0.128 and -0.818 (inactive), respectively.
Take `C=CCNC(=O)[C@H]1[C@@H]2C(=O)O[C@@H](c3ccccc3)[C@@H](c3ccccc3)N2[C@@H](c2ccc(OCCO)cc2)[C@]12C(=O)Nc1ccccc12`: the composite z-score is 2.03 in assay [1]; 0.905 in [2]; 0.624 in assay [3]; 0.861 in assay [4]; -0.034 in [5]; -0.342 in assay [6]. For the same compound, the values for the composite z-score in [8] and in assay [9] were -0.0965 and 1.22, respectively. Also, the z-score in assay [7] was -0.287; in assay [10], -0.0907 (inactive).
